Results as given in PubChem BioAssay (NCATS).
Activity calls are given as the source filed them. No rule for the calls is given here.

system: HIV-1 nucleocapsid protein NCp7 (binding to TG oligonucleotide); experiment: HIV Nucleocapsid (AID 346); conditions: HIV-1 NC / fluorescein-TGTGTGTG probe, fluorescence polarization;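 also: potency is for inhibitors that block NC binding and lower polarization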
Outline: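 Reagents dispensed (10 nM TG4xF, 100 nM HIV-1 NC), plates spun, compounds pin-transferred, then incubated 1 hr at room temperature before FP imaging. Buffer: Hepes pH 7.5, 250mM NaCl, 1uM ZnCl2, 100 uM TCEP, 5 mM 2-mercaptoethanol.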
Potency is read from the fitted curve at half-maximal effect.

Compound | Potency
Cc1noc(C)c1C(=O)N1CCC[C@@]2(CCN(C(=O)Nc3ccccc3)C2)C1 | > 20 µM (inactive)
COCCNc1ccnc(-c2cccc(NS(C)(=O)=O)c2)n1 | > 20 µM (inactive)
COc1cccc(Nc2ncc3nc(CCc4ccccc4)c(=O)n(C4CC4)c3n2)c1 | > 4 µM (inactive)
COc1ccccc1CN1CC[C@@]2(CCCN(C(=O)c3c(C)noc3C)C2)C1 | > 20 µM (inactive)
Cc1noc(C)c1-c1nccc(NCc2ccccc2)n1 | > 20 µM (inactive)
CN(Cc1ccco1)c1nc(-c2cccc(C#N)c2)nc2ccccc12 | > 20 µM (inactive)
COc1ccccc1-c1nc(NCc2cnc(C)cn2)c2ccccc2n1 | > 20 µM (inactive)
COc1ccc(NC(=O)N2CC3(CCN(S(C)(=O)=O)CC3)C2)cc1 | > 20 µM (inactive)
CN(C)c1ccc(-c2cncnc2Nc2ccc(F)cc2)cc1 | > 20 µM (inactive)
COc1ccc(-n2c(=O)c(C)nc3cnc(N4CCOCC4)nc32)cc1 | > 20 µM (inactive)
CC(=O)NCCNc1ncnc2ccc(-c3ccccc3C#N)cc12 | > 20 µM (inactive)
COCCn1c(=O)c(C)nc2cnc(Oc3ccccc3)nc21 | > 20 µM (inactive)
CN(C)C(=O)c1ccc(-c2nc(NC3CCNCC3)c3ccccc3n2)cc1 | > 20 µM (inactive)
O=C(Nc1cccc(F)c1)N1CC[C@@]2(CCCN(C(=O)c3cnccn3)C2)C1 | > 20 µM (inactive)
COc1ccc(-c2nc3cnc(N4CCNCC4)nc3n(Cc3ccc(F)cc3)c2=O)cc1 | > 20 µM (inactive)
N#CCCn1c(=O)c(-c2cccs2)nc2cnc(N3CCNCC3)nc21 | 16.4 µM (inactive)
COCCn1c(=O)c(-c2cccs2)nc2cnc(Oc3ccccc3)nc21 | > 20 µM (inactive)
COCCn1c(=O)c(-c2cccs2)nc2cnc(Nc3ccccc3)nc21 | > 20 µM (inactive)
CN1CCN(c2nc(-c3cccc(C#N)c3)nc3ccccc23)CC1 | > 20 µM (inactive)
COCCn1c(=O)cnc2cnc(Nc3cccc(OC)c3)nc21 | > 20 µM (inactive)
O=C(c1ccncc1)N1CCC[C@@]2(CCN(c3ncccn3)C2)C1 | > 20 µM (inactive)
CN(C)c1ncnc2ccc(-c3cccc(NS(C)(=O)=O)c3)cc12 | > 20 µM (inactive)
c1cncc(-c2nc(N3CCNCC3)c3ccccc3n2)c1 | > 20 µM (inactive)
Cc1cnc(CNc2nc(-c3ccc(N(C)C)cc3)nc3ccccc23)cn1 | > 20 µM (inactive)
COc1cccc(Cn2c(=O)c(-c3cn(C)c4ccccc34)nc3cnc(N4CCOCC4)nc32)c1 | > 20 µM (inactive)
